The nature of this assay: Cytotoxicity counterscreen for inhibitors of SARS-CoV-2 cell entry (AID 1645845). Note: nearly all actives have a fitted effect of over 50% in size. As to conditions: cell viability (SARS-CoV-2 entry assay cells); series mostly up to 57.1 µM. An outline of the steps:
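After a 15 min room-temperature ATPLite 1step step, luminescence reflected ATP remaining in HEK293-ACE2 cells exposed to compound for 1 h plus 48 h at 37 C, with percent activity set by cell and no-cell controls.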
(The purpose of a counterscreen is to sort out artefacts and off-target activity.)

Structures are written as SMILES. Inconclusive results are not listed. A call without a number means that no potency is given here. Activity calls are given as the source filed them. Calls come from the whole dose curve.

In the case of `CCCCCCCCCCCCSCCOCCO`, the Potency entry is “inactive”.
The value for `CCOc1ccc(NS(=O)(=O)c2ccc(N)cc2)nn1` was “inactive”.
In the case of `O=C1O[C@H](CO)[C@@H](O)[C@H](O)[C@H]1O`, the Potency entry was “inactive”.
With `CC(=O)Nc1ccc(CC(=O)O)cc1`, the Potency entry was “inactive”.
Regarding `CCOC(=O)C1=C(COCCN)NC(C)=C(C(=O)OC)C1c1ccccc1Cl` (stereo not drawn), the Potency result was “inactive”.
`CC(C(=O)O)c1ccc(C(=O)c2ccccc2)s1` (stereo not drawn): the Potency entry is “inactive”.
On to `COC(=O)c1ccc(O)cc1`, for which the Potency entry was “inactive”.
As for `Cc1c(C(C)C)c(=O)n(-c2ccccc2)n1C`, the Potency entry was “inactive”.
On to `COc1cc(OC)c(C(=O)CCCN2CCCC2)c(OC)c1`, for which the Potency entry is “inactive”.
Take `CN(C)CCN(Cc1ccsc1)c1ccccn1`: the Potency result was “inactive”.
For the compound `CC(O)(P(=O)(O)O)P(=O)(O)O`, the Potency result is “inactive”.
The result for `CC(C)CN(C[C@@H](OP(=O)(O)O)[C@H](Cc1ccccc1)NC(=O)O[C@H]1CCOC1)S(=O)(=O)c1ccc(N)cc1` reads “inactive”; that for `O=C(/C=C/c1ccccc1)OCc1ccccc1`, “inactive”.

These data come from PubChem BioAssay (NCATS).
